# Screening results from PubChem.
# TLR4 MyD88 comp: inhibitors of TLR4-MyD88 association in cells, primary screen, cell-based, HeLa CL3-4, BLA complementation, FRET ratio. Toll-like receptor 4 (Homo sapiens) + Myeloid differentiation primary response protein …. HeLa CL3-4 TLR4/MyD88 BLA complementation. inhibition, % at 8.4 µM. actives 0.18% (n = 200,000); in the data active = inhibition above about 25%;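 also: 0% = vehicle and 100% = reference inhibitor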
# Beta2AR agonist: beta2AR agonists driving receptor internalization, primary screen, cell-based, FAP fluorogen, flow cytometry. Am2.2-beta2AR cells. response, % (test concentration not listed). actives 0.43% (n = 340,000);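 active = response above a set limit, near 3 SD of response in nonfluorescent compounds, cut at about 42% in these data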
# Target sequence (P07550 whole entry, looked up): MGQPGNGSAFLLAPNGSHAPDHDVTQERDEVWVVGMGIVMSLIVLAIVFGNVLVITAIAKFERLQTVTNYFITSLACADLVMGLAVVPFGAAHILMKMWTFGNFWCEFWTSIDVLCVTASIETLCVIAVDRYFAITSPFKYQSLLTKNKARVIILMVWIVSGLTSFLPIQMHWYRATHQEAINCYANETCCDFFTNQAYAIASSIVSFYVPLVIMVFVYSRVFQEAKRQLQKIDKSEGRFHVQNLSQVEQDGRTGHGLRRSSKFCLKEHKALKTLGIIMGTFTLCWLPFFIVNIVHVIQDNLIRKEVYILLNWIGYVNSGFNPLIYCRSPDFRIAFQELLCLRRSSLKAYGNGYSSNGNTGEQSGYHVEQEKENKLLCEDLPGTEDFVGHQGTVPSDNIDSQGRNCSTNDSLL
# NTR1 agonist: agonists of human NTR1, primary screen, imaging, U2OS cells, beta-arrestin-GFP, high content. Neurotensin receptor type 1 (Homo sapiens), P30989. NTR1-U2OS beta-arrestin-GFP spot imaging, agonist mode. activation, % at 20 µM. actives 0.17% (n = 330,000). AID 493036, 2011;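 active = activation at or above 40% of the spot to cytoplasm intensity ratio, with at least 20 cells analyzed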;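 also: 0% = DMSO without peptide and 100% = 100 nM NTR1 peptide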
# TLR9-MyD88 inh: inhibitors of TLR9-MyD88 association in cells, primary screen, cell-based, CHO, BLA complementation, fluorescence; AID 504734, 2011; actives 0.21% (n = 340,000); Toll-like receptor 9 (Homo sapiens) + Myeloid differentiation primary response protein …; CCF4 FRET ratio; inhibition, % at 4.98 µM;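 active = inhibition above the mean over all tested compounds plus 3 SD, cut at about 21% in these data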;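 also: 0% = DMSO only wells and 100% = clavulanate BLA inhibitor control wells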
# NOD2 RIPK2 PPI: NOD2-RIPK2 binding disruptors in cells, primary screen, fluorescence, CHO cells, BLA complementation; CCF4 ratio; inhibition, % at 4.98 µM; actives 0.38% (n = 360,000); in the data active = inhibition above about 21%;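 also: 0% = vehicle only and 100% = reference blocker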
# ABHD5 PLIN5 PPI: ABHD5-PLIN5 interaction inhibitors, primary screen, cell lysate, split luciferase complementation, luminescence. Perilipin-5 (Homo sapiens) + 1-acylglycerol-3-phosphate O-acyltransferase ABHD5 (Homo …. Split G. princeps luciferase complementation, 4 h. inhibition, % at 4 µM. actives 0.78% (n = 360,000). AID 602281, 2012;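 active = inhibition above the mean inhibition across every tested compound plus 3 SD, cut at about 22% in these data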;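 also: 0% = DMSO only wells and the 100% control is not disclosed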
# ABHD5 PLIN5 conf: ABHD5-PLIN5 interaction inhibitors, confirmation, biochemical, luminescence | inhibition, % at 4 µM | shares compounds with ABHD5 PLIN5 PPI | actives 67% (n = 2,200); in the data active = inhibition above about 23%;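 also: 0% = DMSO vehicle wells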
# HNF4 split-luc: HNF4 dimerization inhibitors, counter-screen for ABHD5-PLIN5 interaction inhibitor project, biochemical, split-luciferase complementation, luminescence; shares compounds with ABHD5 PLIN5 PPI; inhibition, % at 4 µM; actives 77% (n = 2,200); AID 651674, 2012;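 active = mean inhibition across replicate wells exceeding the computed hit threshold, cut at about 13% in these data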;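 also: light from luciferase halves that rejoin when HNF4 fusion proteins dimerize; 0% = DMSO only wells and the 100% control is not given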
# * marks the source's active call; other numbers are inactive results; / = no result given; ! = repeats disagree. This is a sample that favours compounds with a hit; in the whole collection about 1.5% have one here.
SMILES,TLR4 MyD88 comp,Beta2AR agonist,NTR1 agonist,TLR9-MyD88 inh,NOD2 RIPK2 PPI,ABHD5 PLIN5 PPI,ABHD5 PLIN5 conf,HNF4 split-luc
COc1ccc(Cl)cc1N/C(N)=N/c1nc(CSc2ccc(C)cc2)cc(=O)[nH]1,2,0,0,-1,-1,104*,3,5
COc1ccc(-n2c(N)c(C(=O)NCc3ccco3)c3nc4ccccc4nc32)c(OC)c1,-5,8,1,-3,3,29*,51*,67*
O[C@@H]1C[C@H](c2ccccc2)N(CC2CCCCC2)C[C@H]1n1cc(C2CC2)nn1,/,/,/,10,3,0,/,/
COc1ccc(OC)c2cc3ccccc3cc12,/,14,/,-7,-16,48*,67*,12
CC1Sc2ccc(S(=O)(=O)N3CCC(C(=O)NCc4ccc(Cl)cc4)CC3)cc2NC1=O (centres undefined),/,5,5,-6,-3,27*,43*,/
O=C1c2cccc(O)c2C(=O)c2c(O)cccc21,-1,/,3,/,/,/,/,/
CN1C2C=CC(=O)C1C1C(=O)N(c3ccccc3)C(=O)C12 (centres undefined),/,/,/,/,7,44*,42*,44*
COC(=O)[C@@]1(Cc2ccc(F)cc2)[C@H]2c3cc(C(=O)N(C)C)n(CCCNc4ncc(C(F)(F)F)cc4Cl)c3C[C@H]2CN1C(=O)c1ccccc1,/,/,/,/,-7,25*,8,5
CCN1C(=O)N/C(=C/c2ccc(C)o2)C1=O,9,-6,-1,6,3,42*,27*,89*
COC(C/C=C/C(=O)[C@H](C)OCc1ccccc1)OC,/,14,4,-8,-7,30*,55*,55*
O=C(NCc1ccco1)Nc1ccc2nsnc2c1,13,6,1,3,-10,38*,50*,82*
Cc1nc(C(F)(F)F)ccc1C(=O)N1CCC1(C)C(=O)NS(=O)(=O)c1ccc(C(C)(C)C)cc1 (centres undefined),/,/,/,/,-8,-3,/,/
O=S(=O)(c1c(F)cccc1F)N(CCc1ccc(F)cc1)C[C@@H](O)COCc1ccccc1,/,-2,/,-2,-4,-5,/,/
CC(C)C1N=C(c2ccc3c(c2)OCO3)CC(c2ccccc2O)N1 (centres undefined),1,1,2,-2,10,56*,58*,82*
CCCNC(=O)C1(C)CCN1C(=O)c1cc(C)n(C)n1 (centres undefined),/,/,/,/,-15,-3,/,/
COc1ccccc1C#CC1=CC(=O)CC(C)(C)C1,/,/,/,0,0,-3,/,/
O=C(O)c1cccc(N2C(=O)C=CC2=O)c1,/,/,/,-2,-11,37*,44*,104*
COc1ccc(Cl)cc1CC1(C)C(=O)Nc2ccc(S(=O)(=O)NC3CCCCC3)cc21 (centres undefined),/,/,/,/,3,-9,/,/
CCOC(=O)C1=C(C)N(c2ccccc2)C(=O)/C1=C\c1ccc(O)c(OC)c1,/,2,4,1,-9,26*,39*,49*
Cc1c(C(=O)N(Cc2ccco2)Cc2cccs2)oc2ccccc12,/,0,2,3,-7,28*,20,15*
COc1cccc(/C=C2/CCC(CN(C)C)C2=O)c1 (centres undefined),/,26,/,2,6,58*,101*,104*
C/C=C/c1cccc(-c2nc(C(=O)NC3CCC3)cc3c2[C@H](CCO)N(S(=O)C(C)(C)C)C3)c1 (some centres undefined),/,/,/,/,-4,-3,/,/
CN1/C(=C/C=C/c2n(C)c3cc([N+](=O)[O-])c([N+](=O)[O-])cc3[n+]2C)C(C)(C)c2ccccc21,/,/,/,-27,-12,34*,35*,56*
O=C(Cn1nc(CNc2ccc(Cl)cc2)[n+]2c1CCCCC2)c1ccccc1,3,-3,1,2,-2,25*,13,4
O=C(O)c1ccccc1-c1ccccc1C(=O)Nc1ccc(F)cc1,/,-4,-1,-10,-2,-5,/,/
SMILES,TLR4 MyD88 comp,Beta2AR agonist,NTR1 agonist,TLR9-MyD88 inh,NOD2 RIPK2 PPI,ABHD5 PLIN5 PPI,ABHD5 PLIN5 conf,HNF4 split-luc
CCn1c(O)c(/C=C2\C=NN=C2c2ccccc2)sc1=S,/,3,10,9,5,-5,/,/
Cc1ccc2c(c1)/C(=C/c1ccc(F)cc1)C(=O)N2,/,8,15,2,4,34*,45*,36*
NS(=O)(=O)c1ccc(CCNC(=O)c2cc(-c3ccco3)nc3ccccc23)cc1,/,4,1,-4,-20,25*,22*,22*
CCC(C)NC(=O)Nc1ccc2c(c1)N(C)C(=O)c1ccccc1S2 (centres undefined),11,-7,0,-2,-3,46*,60*,0
Cc1nc(OCC(C)C)c2sc3nc4c(cc3c2n1)COC(C)(C)C4,/,-15,0,/,-6,-1,/,/
CC(C)NC(=O)N1Cc2cc(C(=O)NC3CCCC3)nc(-c3cccc(-c4cccnc4)c3)c2[C@H]1CCO,/,/,/,/,-5,9,/,/
CCN1/C(=C/c2ccc3ccccc3[n+]2CCCS(=O)(=O)[O-])C=Cc2cc(C)ccc21,/,-11,/,1,5,13,/,/
COc1cc(CN2C[C@@H](CO)O[C@@H](n3cnc4c(N5CCCC5)ncnc43)C2)cc(OC)c1OC,/,/,/,/,10,5,/,/
CCc1nc2ccc(C(=O)N3CCN(c4ccccc4)CC3)cn2c1N(C)CCCc1ccccc1,/,/,/,/,8,9,/,/
CCc1ccc(/C=C/C(=O)c2ccc(S(=O)(=O)N(C)C)cc2)cc1,2,19,26,2,-4,41*,92*,83*
O=C(O)CCC(=O)Nc1ccc(SSc2ccc(NC(=O)CCC(=O)O)cc2)cc1,/,-4,-2,-2,-8,44*,47*,115*
CN1/C(=C/C(=O)COC(=O)C2COc3ccccc3O2)C(C)(C)c2ccccc21 (centres undefined),/,-1,/,-10,1,-4,/,/
O=C(N/N=C/c1ccccc1)c1ccco1,/,0,0,7,8,9,/,/
O=C(Nc1nc2ccccc2s1)c1cccc(S(=O)(=O)N2CCc3ccccc32)c1,/,-5,-2,7,2,-3,/,/
